Bioassay records from PubChem.
DT40 TDP1 no CPT: qHTS for Inhibitors of human tyrosyl-DNA phosphodiesterase 1 (TDP1): qHTS in cells in absence of CPT. DT40 Tdp1-/- hTDP1 cells, no CPT, ATP luminescence, 48 h. Potency, µM (series often up to 46.2 µM), for the others: at the top dose activity change, negative = growth inhibition, hits mostly inhibitors. 15% of 420,000 active; also: nearly all actives have a fitted effect of over 55% in size
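Compound effects on proliferation are scored in DT40 Tdp1-/-;hTDP1 cells in the absence of CPT. ATP levels (CellTiter-Glo luminescence) are recorded after a ≥48 hr, 37 °C incubation.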
HT1080-NT tox: kills 2HG-producing HT-1080-NT fibrosarcoma cells; HT-1080-NT fibrosarcoma viability, CellTiter-Glo ATP luminescence, 48 h; Potency, µM (highest dose often 46.1 µM), without a hit: at the top dose activity, negative = less viability, most hits filed as cytotoxic; 1.6% of 360,000 active;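 also: NT is the 2HG producing partner of a matched IDH1 knockdown line; 0% = DMSO-treated cells and -100% = media-only wells without cells; nearly all actives have a fitted effect of over 55% in size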
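HT-1080-NT; 750 cells/well; 5% FBS RPMI; 48 h compound, 37 degrees C; CellTiter-Glo luminescence; curve fitting and curve-class assignment.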
KB-V1 MDR tox: KB-V1 MDR subline cytotoxicity; KB-V1 MDR cells viability, CellTiter-Glo, 72 h; 3.4% of 400,000 active; Potency, µM (doses to about 46.1 µM), actives largely listed as cytotoxic; also: nearly all actives have a fitted effect of over 60% in size
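Luminescent ATP read-out (CellTiter-Glo, 10 min) measures survival of drug-selected KB-V1 MDR cells after 72 h, 37 degrees C compound exposure. Medium: phenol-red-free DMEM, 10% FBS. Values from fitted concentration-response curves.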
DT40 TDP1 CPT: growth inhibition of DT40 Tdp1-/-;hTDP1 cells with camptothecin (screen for TDP1 inhibitors). chicken DT40 Tdp1-/-;hTDP1 cells + 20 nM CPT, ATP luminescence, 48 h. Potency, µM (series often up to 46.2 µM), inactives show at the top dose activity change, negative = growth inhibition, usual class: inhibitors. 12% of 420,000 active. AID 686979; also: nearly all actives have a fitted effect of over 55% in size
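Chicken DT40 Tdp1-/- cells complemented with human TDP1, 400 cells/well, exposed to compounds plus 20 nM camptothecin for at least 48 h at 37 C; viability read as ATP content by CellTiter-Glo luminescence.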
KB-3-1 cytotox: KB-3-1 parental cell cytotoxicity; KB-3-1 viability, CellTiter-Glo ATP luminescence, 72 h; Potency, µM (titrated, usually from 46.1 µM), usual class: cytotoxic; 1.4% of 400,000 active; AID 1347075; also: nearly all actives have a fitted effect of over 60% in size
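Cytotoxicity measured as CellTiter-Glo luminescence after 72 h at 37 C. Compound titrations were pinned onto drug-naive KB-3-1 parental adenocarcinoma cells grown in DMEM with 10% FBS, and normalized data fitted to concentration-response curves.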
HT1080 IDH1KD tx: toxicity to HT-1080 IDH1 knockdown cells (counter line). 2% of 360,000 active. Potency, µM (doses to about 46.1 µM), for inactives: at the top dose activity, negative = toxicity, usual class: cytotoxic. HT-1080 IDH1 knockdown viability, ATP luminescence, 48 h;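 also: 0% = DMSO wells and -100% = cell-free medium wells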
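Assay cells: HT-1080 with IDH1 knockdown, 750 per well, RPMI/5% FBS. Exposure: 48 h at 37 °C following 2 h pre-incubation. Read: CellTiter-Glo luminescence; fitted concentration-response, curve class assigned.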
Active calls of the source: *; [ ] = dose if it differs, or a comment. In the library only some 19% were active in any assay of this set; here they are far more common. Calls follow the shape of the dose curve; as a rule, active = well fitted curve in the direction sought with a large enough effect; inconclusive = small, poorly fitted or top-dose-only effect, or another doubt; inactive = no such curve, though single readings can be large; an effect the other way counts as inactive or inconclusive. Unless noted, % is scaled to controls: 0 for no effect and ±100 for the full control effect; potency is read from the fitted curve at half-maximal effect.

For COc1ccc(C2C=C(c3ccccc3)Nc3nc(NC(=O)/C=C/c4ccc(F)cc4)nn32)cc1 (stereo not drawn) the results were DT40 TDP1 no CPT 21µM*, KB-V1 MDR tox inactive, DT40 TDP1 CPT 21µM* and KB-3-1 cytotox inactive.
Screening COc1cc2c(c(OC)c1OC)-c1ccc(OC)c(=O)cc1[C@@H](N(C)CC#CCO)CC2 returned DT40 TDP1 no CPT 0.18µM*, HT1080-NT tox 0.0073µM*, KB-V1 MDR tox inconclusive, DT40 TDP1 CPT 0.21µM*, KB-3-1 cytotox 0.052µM* and HT1080 IDH1KD tx 0.16µM*.
For COc1cc(NC(=O)CCn2c(=S)[nH]c3ccccc3c2=O)cc(OC)c1OC the results were DT40 TDP1 no CPT -9%, HT1080-NT tox 11%, KB-V1 MDR tox inactive, DT40 TDP1 CPT -3%, KB-3-1 cytotox inactive and HT1080 IDH1KD tx 6%.
`CC(C)(C)NC(=O)C(c1ccccc1F)n1c(=O)c(-c2ccco2)nc2ccccc21` (stereo not drawn) gave DT40 TDP1 no CPT inconclusive, HT1080-NT tox 2%, KB-V1 MDR tox inactive, DT40 TDP1 CPT inconclusive, KB-3-1 cytotox inactive and HT1080 IDH1KD tx 1%.
For CC(C)(C)OC(=O)C[C@@H]1C/C=C\C[C@H](CC(=O)N(CCO)Cc2ccccc2)C(=O)N[C@H](Cc2ccccc2)COC1=O the results were DT40 TDP1 no CPT 23µM*, HT1080-NT tox -1%, KB-V1 MDR tox inactive, DT40 TDP1 CPT inconclusive, KB-3-1 cytotox inactive and HT1080 IDH1KD tx -1%.
Screening CCc1nn(CC(=O)NCCc2ccc(SC)cc2)c(=O)c2cc3sccc3n12 returned DT40 TDP1 no CPT -3% and DT40 TDP1 CPT -8%.
Screening O=C(C1CC1)N1CCc2cc(Br)cc(S(=O)(=O)N3CCCCCC3)c21 returned DT40 TDP1 no CPT 21µM*, HT1080-NT tox -9%, KB-V1 MDR tox 9.2µM*, DT40 TDP1 CPT inconclusive, KB-3-1 cytotox inconclusive and HT1080 IDH1KD tx -16%.
For CC(Oc1ccc(F)cc1)C(=O)Nc1cc(S(=O)(=O)N2CCOCC2)ccc1N1CCCC1 (stereo not drawn) the results were DT40 TDP1 no CPT 6%, HT1080-NT tox 6%, KB-V1 MDR tox inactive, DT40 TDP1 CPT -28%, KB-3-1 cytotox inactive and HT1080 IDH1KD tx 13%.
For O=C(NN1C(=O)NC2(CCCCC2)C1=O)c1ccc(Cl)s1 the results were DT40 TDP1 no CPT inconclusive, HT1080-NT tox 2%, KB-V1 MDR tox inactive, DT40 TDP1 CPT 14%, KB-3-1 cytotox inactive and HT1080 IDH1KD tx 0%.
C=CCn1c(=O)c(C(=O)Nc2ccc(C)cn2)c(O)c2ccccc21 was read as DT40 TDP1 no CPT 18µM*, HT1080-NT tox 5%, KB-V1 MDR tox 6.5µM*, DT40 TDP1 CPT inconclusive, KB-3-1 cytotox inconclusive and HT1080 IDH1KD tx 11%.
COc1ccc(N2CCN(c3nc4ccccc4n4c(C)nnc34)CC2)cc1 was read as DT40 TDP1 no CPT -9%, KB-V1 MDR tox inactive, DT40 TDP1 CPT -6% and KB-3-1 cytotox inactive.
`COc1ccc(C(=O)N2CCN(c3ccccc3OC)CC2)cc1` gave DT40 TDP1 no CPT -1%, HT1080-NT tox -1%, KB-V1 MDR tox inactive, DT40 TDP1 CPT -1%, KB-3-1 cytotox inactive and HT1080 IDH1KD tx 4%.
For CC(C)Oc1ccc(CNC(=O)C2CCN(C(=O)N3CCOc4ccccc43)CC2)cc1 the results were DT40 TDP1 no CPT inconclusive, HT1080-NT tox 4%, KB-V1 MDR tox inactive, DT40 TDP1 CPT inconclusive, KB-3-1 cytotox inactive and HT1080 IDH1KD tx 0%.
For Cc1ccc(C)c(N2CCN(C(=O)CCc3nc(-c4ccc(Cl)cc4)no3)CC2)c1 the results were DT40 TDP1 no CPT -4%, HT1080-NT tox 3%, KB-V1 MDR tox inactive, DT40 TDP1 CPT 8%, KB-3-1 cytotox inactive and HT1080 IDH1KD tx 4%.
Nc1ccc(O)c(-c2nc3ccccc3s2)c1 was read as DT40 TDP1 no CPT 16µM*, HT1080-NT tox -8%, KB-V1 MDR tox inactive, DT40 TDP1 CPT 13µM*, KB-3-1 cytotox inactive and HT1080 IDH1KD tx -2%.
For Cn1c(SCc2c(F)cccc2Cl)nnc1-c1cccs1 the results were DT40 TDP1 no CPT inconclusive, HT1080-NT tox 2%, KB-V1 MDR tox inactive, DT40 TDP1 CPT -10%, KB-3-1 cytotox inconclusive and HT1080 IDH1KD tx -4%.
Screening O=c1[nH]c2ccccc2nc1/C=C/c1ccc(O)cc1 returned DT40 TDP1 no CPT 15µM*, HT1080-NT tox -1%, KB-V1 MDR tox inconclusive, DT40 TDP1 CPT inconclusive, KB-3-1 cytotox inactive and HT1080 IDH1KD tx -24%.
Screening COC(=O)c1sc2ncccc2c1OCc1ccccc1Cl returned DT40 TDP1 no CPT inconclusive, HT1080-NT tox 19%, KB-V1 MDR tox inactive, DT40 TDP1 CPT -21%, KB-3-1 cytotox inactive and HT1080 IDH1KD tx 1%.
For O=C(COc1cccc2c1CCN(Cc1ccc(Br)cc1)C2=O)NCc1ccco1 the results were DT40 TDP1 no CPT 23µM*, HT1080-NT tox -5%, KB-V1 MDR tox 2.6µM*, DT40 TDP1 CPT 18µM*, KB-3-1 cytotox inconclusive and HT1080 IDH1KD tx -2%.
Screening CCN(c1ccccc1C)S(=O)(=O)c1nnc(NC(=O)c2ccccc2C)s1 returned DT40 TDP1 no CPT 18µM* and DT40 TDP1 CPT inconclusive.
Cc1cccc(CNC(=O)c2cnn(-c3nccc(-c4ccccc4C(F)(F)F)n3)c2C)n1 was read as DT40 TDP1 no CPT inconclusive and DT40 TDP1 CPT 9%[9.04 µM].
`N=C(N)SCc1cccc2c(=O)cc(-c3ccccc3)oc12` gave DT40 TDP1 no CPT 7.1µM*, KB-V1 MDR tox inactive, DT40 TDP1 CPT 4.5µM* and KB-3-1 cytotox inconclusive.
CCCc1[nH]nc2c1C(c1ccsc1)C(C#N)=C(N)O2 (stereo not drawn) was read as DT40 TDP1 no CPT inconclusive, HT1080-NT tox inconclusive, KB-V1 MDR tox inactive, DT40 TDP1 CPT 16µM*, KB-3-1 cytotox inactive and HT1080 IDH1KD tx 21µM*.
CCCN1C(=O)c2ccccc2NC1c1cc(OC)c(OC)c(OC)c1 (stereo not drawn) was read as DT40 TDP1 no CPT -28%, HT1080-NT tox 4%, KB-V1 MDR tox inactive, DT40 TDP1 CPT -13%, KB-3-1 cytotox inactive and HT1080 IDH1KD tx 1%.
For Cc1ccc(S(=O)(=O)NC(=O)Nc2cccc(S(=O)(=O)N(C)C)c2)cc1 the results were DT40 TDP1 no CPT -12%, HT1080-NT tox 3%, KB-V1 MDR tox inactive, DT40 TDP1 CPT -19%, KB-3-1 cytotox inactive and HT1080 IDH1KD tx 7%.
